A selection: hits, their analogues and other compounds. The true share with any hit is near 6%.
D1 antagonist: antagonists of human D1 dopamine receptor | HEK293 TREx D1 cells, calcium flux, dopamine EC80; active compounds read low | hit rate 3.2% among 360,000 | activity change, negative = inhibition, % at 10 µM | P21728; in the data active = activity change below about -30%
Target sequence (P21728 whole entry, looked up): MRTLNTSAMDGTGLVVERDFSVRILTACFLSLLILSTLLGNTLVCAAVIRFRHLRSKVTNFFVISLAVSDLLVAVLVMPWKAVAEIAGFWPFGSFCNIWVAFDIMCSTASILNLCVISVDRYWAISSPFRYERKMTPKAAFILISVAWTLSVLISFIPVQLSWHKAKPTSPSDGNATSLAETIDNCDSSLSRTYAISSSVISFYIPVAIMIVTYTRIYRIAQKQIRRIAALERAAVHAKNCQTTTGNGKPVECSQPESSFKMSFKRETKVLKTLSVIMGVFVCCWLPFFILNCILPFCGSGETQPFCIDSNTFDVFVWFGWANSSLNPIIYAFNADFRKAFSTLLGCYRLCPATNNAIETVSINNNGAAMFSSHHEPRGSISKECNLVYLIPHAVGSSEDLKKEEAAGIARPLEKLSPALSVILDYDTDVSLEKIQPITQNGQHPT
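Inducible Hek293 Trex D1 cells (tetracycline, overnight, 30 C). Calcium dye 30–90 min RT. Antagonist mode: EC80 dopamine added after 180 s compound read.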
DRD3 antagonist: blocks the human D3 dopamine receptor | D3R cells, DiscoveRx beta-arrestin luminescence, antagonist mode; active compounds read low | hit rate 2.5% among 360,000 | max response, negative = inhibition, % | P35462; in the data active = max response below about -50%; inconclusive = no clear call, values can overlap the other calls
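Cells plated overnight at 1500 cells/well, then exposed to library compounds with dopamine controls for 90 minutes at 37 degrees C. DiscoveRx reagent added for 30–60 minutes at room temperature; luminescence read, quantitative HTS format.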
D1 PAM: enhances dopamine response at the human D1 receptor | hit rate 0.036% among 360,000 | P21728 | potentiation, % at 10 µM | HEK293 TREx D1 cells, calcium flux, dopamine EC20 potentiation; in the data active = potentiation above about 30%
D3 ag: activates the human D3 dopamine receptor; D3R DiscoveRx beta-arrestin cells, luminescence, 90 min; P35462; max activation, %; hit rate 0.58% among 410,000; in the data active = max activation above about 30%
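Agonist-mode cell screen: cells plated at 1500/well and incubated overnight at 37 °C, then exposed to library compounds for 90 min at 37 °C. Detection reagent was added for 30–60 min at room temperature, and luminescence was read.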
D1 agonist: activates the human D1 dopamine receptor | hit rate 1% among 360,000 | activation, % at 2 µM | AID 504660 | HEK293 T-REx D1 cells, calcium flux, agonist mode | P21728; in the data active = activation above about 30%
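Inducible HEK293 T-REx D1 cells, force-coupled to calcium signalling, were plated at 4000 cells/well with tetracycline and held overnight at 30 C. After no-wash calcium dye loading, compound-evoked calcium rise over 180 s flagged agonists.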
Each line names hits and unclear results; the compound was inactive in the other large screens; ! = repeats disagree.

Cc1cc(Nc2ccccc2)nc(-c2ccccc2O)n1	D1 antagonist -44.9
CCOC(=O)C(CC)/C(C)=N/NC(=O)c1ccc([N+](=O)[O-])cc1 (centres undefined)	DRD3 antagonist -64
COc1cccc(/C=N/NC(=O)c2cc(-c3cccn3C)n[nH]2)c1	DRD3 antagonist -51
Cc1cc(S(=O)(=O)c2ccc([N+](=O)[O-])cn2)ccc1Br	DRD3 antagonist -73 (no result: D1 antagonist, D1 PAM, D1 agonist)
Clc1ccc(OCc2nc(-c3ccc(Br)o3)no2)cc1	D1 antagonist -40
COC(=O)c1ccccc1NC(=O)N1CCC(N2CCN(Cc3ccc(F)cc3)C(=O)C2=O)CC1	D1 antagonist -39 (no result: DRD3 antagonist)
CCOc1ccc(-c2cc3cc(OC)c(OC)cc3c(C)n2)cc1	none
Cc1nn(CCC(=O)NCc2ccc(N(C)C)cc2)c(=O)c2nn(-c3ccccc3)c(C)c12	D1 antagonist -31.4!
CCCN(CCC)CCNC(=O)C1CC(=O)N(c2ccc(OC)cc2)C1c1ccc(OC)cc1 (centres undefined)	none
Cc1cccc(-c2nc3c(cnn3-c3ccccc3)c(=O)n2-c2cccc(Cl)c2)c1	none (no result: DRD3 antagonist)
COc1ccc(C(=O)O)cc1S(=O)(=O)Nc1ccc(C)cc1	D1 antagonist -70
O=C(Cn1c(=O)n(-c2ccc(Cl)cc2)c(=O)c2sc3ccccc3c21)NC1CCCCC1	none (no result: DRD3 antagonist)
O=[N+]([O-])c1ccc(N2CCN(CCO)CC2)cc1Sc1ccccn1	none
COc1ccc(NC(=O)c2oc3ccccc3c2NC(=O)C23CC4CC(CC(C4)C2)C3)cc1	none (no result: DRD3 antagonist)
Cn1cnc(S(=O)(=O)N2CCN(c3cccc(Cl)c3)CC2)c1	none
COc1ccc(C2Nc3ccccc3C(=O)N2Cc2ccccc2)cc1OC (centres undefined)	none (no result: D1 antagonist, D1 PAM, D1 agonist)
Cc1ccccc1CNC(=O)Cc1ccc(NC(=O)N2CCCCc3ccccc32)cc1	none (no result: DRD3 antagonist)
CCc1ccc(NC(=O)c2sc3nc(C)cc(C)c3c2NC(=O)c2ccccc2OC)cc1	none (no result: DRD3 antagonist)
CN(C)CCOc1ccc2c(c1)Sc1ccccc1CC2=O	D1 antagonist -30
OC1(c2ccc(Cl)cc2)CCN(Cc2cn[nH]c2-c2ccccc2)CC1	DRD3 antagonist -98
Cc1cc(Br)ccc1NC(=O)CNC(=O)Cn1ncc(Cl)c(Cl)c1=O	DRD3 antagonist -82.7
CCOc1ccc(NC(=O)CCS(=O)(=O)c2ccc(Br)s2)cc1	none (no result: DRD3 antagonist)
COc1ccc(N2CCN(c3oc(/C=C/c4cc(OC)c(OC)c(OC)c4)nc3C#N)CC2)cc1	none (no result: DRD3 antagonist)
CN1C(=O)NC2(O)C(=O)c3ccccc3C12O (centres undefined)	DRD3 antagonist -60
CC(=O)c1ccc(OCc2cc(C(=O)N3CCOCC3)no2)cc1	none
COc1ccc(NS(=O)(=O)c2ccc3[nH]c4c(c3c2)CCCCC4)cc1	none (no result: DRD3 antagonist)
C[C@H](CO)N1C[C@H](C)[C@@H](CN(C)CC2CCCCC2)Oc2c(NC(=O)C3CC3)cccc2C1=O	none (no result: D1 antagonist, D1 PAM, D1 agonist)
Cc1ccc(NC(=O)Cn2nnc(-c3ccccc3)n2)c(C)c1	none (no result: DRD3 antagonist)
CCCCN(C(=O)C1CCC(CNS(=O)(=O)c2cccc3nsnc23)CC1)c1ccccc1 (centres undefined)	none (no result: DRD3 antagonist)
N#C/C(=C\c1ccc[nH]1)S(=O)(=O)c1ccccc1	D1 antagonist -32
COc1ccc([N+](=O)[O-])cc1NCc1cccc([N+](=O)[O-])c1	DRD3 antagonist -52.8
CC1CCN(c2nc3ccc(C(=O)N4CCN(Cc5ccc6c(c5)OCO6)CC4)cc3s2)CC1	D1 antagonist -30.6 (no result: D1 PAM)
NC(=O)c1ccc(N2CCN(c3ccccc3O)CC2)c([N+](=O)[O-])c1	D1 antagonist -56.2
CCOc1ccccc1NC(=O)Cn1c(=O)n(-c2ccccc2)c(=O)c2c1c1cc(C)ccc1n2C	none (no result: DRD3 antagonist)
Cc1nc2ccccc2n1C1CCN(CC(=O)Nc2ccccc2Br)CC1	D1 agonist 52.2
Brc1cc2[nH]cnc2c2ccccc12	D3 ag 46
COc1ccc(S(=O)(=O)n2nc(-c3ccco3)nc2NCc2ccc(C(C)C)cc2)cc1	none (no result: DRD3 antagonist)
Cc1ccccc1CNC(=O)CCn1nc(C)c2c(C)n(-c3ccccc3)nc2c1=O	none
O=C1CN(C(=O)COC(=O)c2cccs2)c2ccccc2N1	D1 antagonist -30
CN(C)c1ccc(CNC(=O)c2sc3ncccc3c2-n2cccc2)cc1	none (no result: DRD3 antagonist)
O=C(NCCCN1CCN(c2ccc(F)cc2)CC1)Nc1ccc(Cl)cc1	D1 antagonist -77.4, D1 agonist 68.7 (no result: DRD3 antagonist)
O=C1NC(=S)N/C1=C/c1cccc([N+](=O)[O-])c1O	DRD3 antagonist -75
COc1ccc(N2CCN(c3ccc(N4C(=O)CC(C)C4=O)cc3[N+](=O)[O-])CC2)cc1 (centres undefined)	none
C[C@H]1[C@H](NC(=O)/C(=N/OC(C)(C)C(=O)O)c2csc(N)n2)C(=O)N1S(=O)(=O)O (stereo in doubt)	none (no result: D1 antagonist, DRD3 antagonist, D1 PAM, D1 agonist)
C#CCOc1ccc(-c2nnc(Nc3cccc(C)c3)c3ccccc23)cc1	D1 antagonist -45 (no result: DRD3 antagonist)
OC(COc1cccc2ccccc12)CN1CCOCC1 (centres undefined)	none (no result: D1 antagonist, D1 PAM, D1 agonist)
O=C(Nc1ccncc1)Nc1cccc(C(F)(F)F)c1	none
O=C(COC(=O)CN1C(=O)c2ccccc2C1=O)Nc1ncc(Cl)cc1Cl	none
COc1cccc(Nc2nc3cc(C)ccc3nc2NS(=O)(=O)c2ccc(Cl)cc2)c1	D1 antagonist -50, D3 ag 43, D1 agonist 58 (no result: DRD3 antagonist)
O=C(CCSc1nnc2ccc3ccccc3n12)Nc1ccc(F)cc1	none
CCOC(=O)c1c(C)sc(-c2c(-c3ccc(OC)c(F)c3)[nH]c3[nH]c(=O)[nH]c(=O)c23)c1O	none (no result: DRD3 antagonist)
O=C(CCCn1c(SCC(=O)NCC2CCCO2)nc2ccccc2c1=O)NCc1ccccc1 (centres undefined)	none
CCN(CC)CCCn1c(=S)[nH]c2ncccc2c1=O	DRD3 antagonist -52.9
C[C@H](CO)N1C[C@H](C)[C@@H](CN(C)Cc2ccc(Oc3ccccc3)cc2)Oc2c(NC(=O)C3CC3)cccc2C1=O	D3 ag 35.0 (no result: D1 antagonist, D1 PAM, D1 agonist)
O=C(Nc1ccccc1)OCC(CN1CCCCC1)OC(=O)Nc1ccccc1 (centres undefined)	DRD3 antagonist -89
CCCS(=O)(=O)c1ncc(Cl)c(C(=O)Nc2c(C(=O)c3ccccc3)oc3ccccc23)n1	none (no result: DRD3 antagonist)
CCN(Cc1ccccc1)C(=O)C(CC(C)C)NS(=O)(=O)c1ccc2c(c1)CCN2C(C)=O (centres undefined)	none (no result: DRD3 antagonist)
COc1ccccc1OCCCCN1CCN(C(c2ccccc2)c2ccccc2)CC1	DRD3 antagonist -84
CCCOc1cccc(C2C(C(=O)c3ccco3)=C(O)C(=O)N2c2nnc(C)s2)c1 (centres undefined)	D1 agonist 76.0 (no result: D1 PAM)
Cc1ccc(S(=O)(=O)N2CCc3cc(C(=O)Nc4c(C)cccc4C(C)C)ccc32)cc1	none (no result: DRD3 antagonist)
Cc1cccc(NC(=O)Nc2ccc(Oc3c(F)c(F)c(F)c(F)c3F)cc2)c1	DRD3 antagonist -117
NC(=S)Nc1cccc2cc3ccccc3cc12	DRD3 antagonist inconclusive
CC(C)C[C@@]12C(=O)N(c3cccc(Br)c3)C(=O)N1[C@H](c1ccc(F)cc1)[C@@H]1C(=O)N(C3CCCCC3)C(=O)[C@@H]12	D3 ag 51
COc1nccnc1NS(=O)(=O)c1ccc(N=Cc2c(C)[nH]n(-c3ccc(C)c(C)c3)c2=O)cc1	DRD3 antagonist -59.7
CC(C)C[C@H]1CNC(=S)N1CC1CCN(CC2CCCC2)CC1	DRD3 antagonist inconclusive (no result: D1 antagonist, D1 PAM, D1 agonist)
